The nature of assay [1]: CCTE_Mundy_HCI_Cortical_Synap_Neur_Matur_BPCount: CCTE's Synaptogenesis and Neurite Maturation Assay in rat cortical cells for Branch Point Count, Mundy Lab (AID 2284211). An outline of the steps: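 HCI read-out of branch points from MAP2/synaptophysin/Hoechst immunofluorescence; rat cortical cultures, AraC DIV 5, dosing DIV 7, fixed DIV 12; fit in positive direction vs DMSO baseline.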

Assay [2] in a line: CCTE_Mundy_HCI_Cortical_NOG_NeuriteCount: CCTE's Neurite Outgrowth Assay in rat cortical cells for Neurite Count, Mundy Lab (AID 2284212).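 Note: cells fixed about two days after chemical exposure began.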 An outline of the steps:
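Rat cortical primary cells; compound added 2 h post-plating, 1/10 dilution of working solution. Anti-betaIII-tubulin/AF488 ICC; ArrayScan neurite count vs DMSO.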

Assay [3] can be described thus: CCTE_Mundy_HCI_Cortical_Synap_Neur_Matur_NeuriteCount: CCTE's Synaptogenesis and Neurite Maturation Assay in rat cortical cells for Neurite Count, Mundy Lab (AID 2284222). An outline of the steps:
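Rat primary cortical cells; AraC added at DIV 5, chemicals dosed with media change at DIV 7 through DIV 12. MAP2/synaptophysin/Hoechst immunostaining, high-content imaging of neurite number; fitted relative to DMSO.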

The nature of assay [4]: UKN2_HCS_IMR90_cell_viability: Viability Assessment in the University of Konstanz (UKN) Leist Lab Neural Crest Cell Migration Assay in human induced IMR90 Pluripotent Stem Cells (UKN2) (AID 2284233).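 Note: cells exposed to compound for 24 h after a 24 h migration phase.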 An outline of the steps: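 After calcein-AM/Hoechst staining, viability is quantified by high-content fluorescence imaging, relative to DMSO, in iPSC (IMR90)-derived neural crest cells. Exposure lasts 24 h, starting after a 24 h migration period on PLO/laminin/fibronectin coating.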

Assay [5] can be described thus: CCTE_Mundy_HCI_Cortical_NOG_BPCount: CCTE's Neurite Outgrowth Assay in rat cortical cells for Branch Point Count, Mundy Lab (AID 2284237).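 Note: branch points counted about two days after chemical exposure.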 An outline of the steps:
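Measured 50.33 h after dosing, this morphology endpoint uses rat primary cortical cultures labelled for betaIII-tubulin. Branch points are quantified by high-content imaging, with DMSO as negative control and baseline.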

Assay [6] is described as follows: CCTE_Mundy_HCI_hNP1_CellTiter: CCTE's Cell Titer-Glo 2 Assay in human neuroprogenitor cells for Viability, Mundy Lab (AID 2284241; active = hit-call score of the fitted dose curve at least 0.9, where 1 is the maximum). In outline: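 Human neural progenitor cells (hNP1, WA09-derived) were plated on poly-L-ornithine/laminin and grown 40 to 44 hours at 37 °C, 5% CO2 before chemical addition. Twenty-four hours later, ATP was measured by CellTiter-Glo luminescence; loss of signal versus DMSO indicates reduced viability.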
A general note: In ATP-based viability assays light output follows the ATP content of the culture.

Assay [7] is described as follows: CCTE_Mundy_HCI_Cortical_Synap_Neur_Matur_NeuronCount: CCTE's Synaptogenesis and Neurite Maturation Assay in rat cortical cells for Neuron Count, Mundy Lab (AID 2284242; active = hit-call score of the fitted dose curve at least 0.9, where 1 is the maximum;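 note: hits reduce neuron count versus DMSO baseline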). An outline of the steps: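 Neuron counts come from automated high-content imaging of Hoechst nuclei and MAP2/synaptophysin immunostaining at DIV 12, with loss of signal judged against DMSO. Cultures of rat cortical cells had glial growth arrested by AraC at DIV 5; chemical exposure began DIV 7.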

Assay [8] is described as follows: IUF_NPC4_neurite_area_120hr: Leibniz Research Institute for Environmental Medicine (IUF) 120-hour Neuronal Morphology Assay for Neurite Area (NPC4) (AID 2284305; active = hit-call score of the fitted dose curve at least 0.9, where 1 is the maximum). In outline:
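Neurite area (pixels, nuclei excluded) of TUBB3-positive neurons from hNPC spheres differentiating 5 days under continuous exposure at 37 C, 5% CO2. High-content imaging; loss of signal versus DMSO control across 7 concentrations.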

The nature of assay [9]: CCTE_Mundy_HCI_iCellGluta_NOG_NeuronCount: CCTE's Neurite Outgrowth Assay in iCellGluta cells for Neuron Count, Mundy Lab (AID 2284340; active = hit-call score of the fitted dose curve at least 0.9, where 1 is the maximum;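 note: cells fixed about 48 h after compound addition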). In outline: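 Neuron count read by automated high-content imaging of Hoechst 33342 and betaIII-tubulin/Alexa Fluor-488 labelling in human iPSC glutamatergic neurons. Activity fitted relative to DMSO.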
The nature of assay [10]: CCTE_Mundy_HCI_iCellGluta_NOG_NeuriteCount: CCTE's Neurite Outgrowth Assay in iCellGluta cells for Neurite Count, Mundy Lab (AID 2284342; active = hit-call score of the fitted dose curve at least 0.9, where 1 is the maximum;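 note: chemical exposure about 48 hours starting 2 hours after plating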).
Assay [11] is described as follows: CCTE_Shafer_MEA_acute_burst_number: CCTE's Neural Acute Assay for Single-Electrode Bursts, Shafer Lab (AID 2284013). An outline of the steps: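 Primary rat cortical neurons on 16-electrode MEA wells, DIV 13 or 15, exposed to compound (0.03-40 uM; ≥3 wells); 40-min recordings at 37 C before and after treatment. Burst count expressed as percent change from baseline, DMSO as negative control.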

The nature of assay [12]: CCTE_Shafer_MEA_acute_per_burst_spike_number_mean: CCTE's Neural Acute Assay for Average Number of Spikes Per Burst, Shafer Lab (AID 2284015).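 Note: hits are decreases in mean spikes per burst versus baseline.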 In outline:
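Rat primary cortical neurons on 48-well MEAs (DIV 13 or 15) were treated with 0.03-40 uM compound at 37 C. Mean spikes per burst over 40 min were recorded before and after exposure and expressed as percent change from baseline, relative to DMSO.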

A short description of assay [13]: CCTE_Shafer_MEA_acute_interburst_interval_mean: CCTE's Neural Acute Assay for Mean Interburst Interval, Shafer Lab (AID 2284016).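 Note: percent change of mean interburst interval versus each well's own pre-dose baseline; curves fitted for decrease in interburst interval relative to DMSO.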 An outline of the steps:
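Rat primary cortical neurons on 48-well MEAs at DIV 13 or 15 were exposed acutely to 0.03-40 uM. Spikes detected at 8x rms noise, 37 C. Mean interburst interval from 40 min recordings expressed as percent change from 40 min pre-treatment baseline.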

Assay [14] in a line: CCTE_Shafer_MEA_acute_burst_percentage_mean: CCTE's Neural Acute Assay for Percentage of Spikes in a Burst, Shafer Lab (AID 2284017). In outline: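 Primary rat cortical neurons on 48-well MEA plates, treated on DIV 13 or 15 at 0.03-40 uM. Spikes detected at 8x rms noise at 37C; percent change from 40-min baseline to 40-min post-dose recording, fitted versus DMSO.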
A short description of assay [15]: CCTE_Shafer_MEA_acute_burst_percentage_std: CCTE's Neural Acute Assay for Standard Deviation of Burst Percentage, Shafer Lab (AID 2284018).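 Note: fitted in the negative direction so actives lower burst percentage SD.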 In outline:
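Value is percent change from baseline in the across-electrode SD of spikes-in-bursts percentage, wells with >/= 10 active electrodes. Acute 40-min exposure to 0.03-40 uM on DIV 13 or 15 rat cortical cultures, recorded at 37 C after 40-min baseline.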

Assay [16] in a line: CCTE_Shafer_MEA_acute_per_network_burst_spike_number_mean: CCTE's Neural Acute Assay for Average Number of Spikes in a Network Burst, Shafer Lab (AID 2284019). An outline of the steps: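 Percent change from baseline in mean spikes per network burst, spikes detected at 8x rms noise. Each compound at 0.03-40 uM in at least three wells of rat cortical cultures, recorded 40 min before and 40 min during exposure.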

A short description of assay [17]: CCTE_Shafer_MEA_acute_per_network_burst_spike_number_std: CCTE's Neural Acute Assay for Standard Deviation of Number of Spikes in a Network Burst, Shafer Lab (AID 2284020).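 Note: fitted for decrease in spike-number SD versus DMSO so actives lower it.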 An outline of the steps: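 Endpoint: percent change from 40 min baseline in standard deviation of spikes per network burst, after 40 min compound exposure (0.03-40 uM, 37 C). Cortical rat neurons on MEA at DIV 13 or 15; spikes detected at 8x rms noise, 300-5000 Hz band-pass.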

The nature of assay [18]: CCTE_Shafer_MEA_acute_per_network_burst_electrodes_number_mean: CCTE's Neural Acute Assay for Mean Number of Electrodes in a Network Burst, Shafer Lab (AID 2284021).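 Note: curves fitted for decreases only so hits reduce electrodes per burst.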 An outline of the steps: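 Primary rat cortical networks, mwMEA, 37 C. 20 min stabilization, 40 min baseline, compound 0.03-40 uM, 40 min re-record. Wells need >=10 active electrodes; percent change per well, negative fitting direction.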

Assay [19] in a line: CCTE_Shafer_MEA_acute_network_burst_percentage: CCTE's Neural Acute Assay for Percentage of Network Bursts, Shafer Lab (AID 2284022).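 Note: curves fitted for loss so actives lower network burst percentage.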 An outline of the steps: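 Readout is the fraction of spikes falling in network bursts, expressed as per-well percent change from a 40-min pre-exposure baseline. Primary rat cortical neurons on MEA were exposed to 0.03-40 uM compound on DIV 13 or 15 and recorded for 40 min at 37 C.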

Assay [20] in a line: CCTE_Shafer_MEA_acute_cross_correlation_area: CCTE's Neural Acute Assay for Area of Cross Correlation, Shafer Lab (AID 2284024).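 Note: area under pooled inter-electrode spike cross-correlation near zero lag as percent change from own baseline; curves fitted for loss of cross-correlation area so actives lower synchrony.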 In outline: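 Plates equilibrated 20 min at 37 C, then 40 min baseline was recorded, compound was added (0.03-40 uM), and a further 40 min was recorded. Wells needed ≥10 active electrodes (≥5 spikes/min) on exposure day.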

The values that follow come from PubChem BioAssay (EPA / NIEHS).

Inconclusive results are not listed. Active and inactive are the calls of the source. Rule for the calls, unless noted: active = hit-call score of the fitted dose curve at least 0.9, where 1 is the maximum; inactive = score below 0.9.

Broadly, the AC50 is the concentration giving half of the maximal activity seen. `Cc1c(O)cccc1C(=O)N[C@@H](CSc1ccccc1)[C@H](O)CN1C[C@H]2CCCC[C@H]2C[C@H]1C(=O)NC(C)(C)C`: the AC50 is 4.72 µM (active) in assay [1]; 33.8 µM (active) in [2]; 5.46 µM (active) in assay [3]; 15.4 µM (active) in [5]; 11.1 µM (active) in assay [6]; 4.18 µM (active) in assay [7]. The AC50 in assay [8] was 8.75 µM (active); in assay [9] it was 39.4 µM (active); in [10] it was 37.4 µM (active). For the same molecule, the molecule was called inactive in assay [4].

As to `CC1(C)S[C@@H]2[C@H](NC(=O)[C@H](N)c3ccc(O)cc3)C(=O)N2[C@H]1C(=O)O`, the result in assay [11], in [12], in assay [13], in [14], in assay [15] and in [16] was inactive. The molecule was called inactive in assay [17], in [18], in assay [19] and in assay [20].
